Results reported in PubChem BioAssay.
Values joined by “and” are separate entries in the source; they are usually repeats but may differ in a detail not shown here. Equal values may be shown once. A structure can be active in one record and inactive in another. Active and inactive are the calls of the source.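 The calls were made as follows, unless noted: active = inhibition at or above 50% relative to wild type and mutant plate controls; inactive = inhibition below 50%.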

What was measured:
[1] = reduction of polyQ htt aggregates in cells – imaging, exon1htt(103Q)mCFP cells, high-content imaging, primary screen (AID 483;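 active = visual image review flags a hit and inhibition of aggregation exceeds 20%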;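 also: compound exposure lasted 3 days before fixation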;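 as to nuclei count: percent of the per-plate median nuclei count of sample wells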); details: exon1htt(103Q)mCFP cell line, aggregate imaging, at 2 µM; inhibition of aggregation: stronger effect = higher value; nuclei count: measured here: cell count, toxicity
[2] = endothelial E-selectin expression blockers – imaging, HUVEC, immunofluorescence, MLSMR starter and 10KST1 sets, primary screen (AID 487;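 active = visually confirmed hit in the image check and inhibition above 20%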;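 as to inhibition: signal is fraction of cell area covered by stained E-selectin grains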;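 as to nuclei count: 100% = median nuclei count of all wells on the same plate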); details: HUVEC TNFalpha-induced E-selectin immunofluorescence imaging, at 2 µM; inhibition: stronger effect = higher value; nuclei count: measured here: cell number, toxicity
[3] = Primary imaging screen for DUSP6 inhibitors that restore phospho-Erk in transfected HeLa cells, chemical complementation (AID 609;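 active = compounds giving at least 50% inhibition in the cell-based MKP-3 phosphatase rescue imaging test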;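 as to inhibition: phospho-Erk level distribution per well compared with pooled transfected vehicle control wells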); details: HeLa MKP-3 transfected, phospho-Erk imaging KS statistic, at 10 µM, cells stimulated with TPA for 15 min
[4] = biological target: Dual specificity protein phosphatase 6 (Homo sapiens) (UniProt Q16828); assay: as above; details: HeLa MKP-3 transfected, phospho-Erk imaging KS statistic; at 10 µM; stronger effect = higher value; cells stimulated with TPA for 15 min
Sequence of Dual specificity protein phosphatase 6 (Homo sapiens) (Q16828 whole entry, looked up): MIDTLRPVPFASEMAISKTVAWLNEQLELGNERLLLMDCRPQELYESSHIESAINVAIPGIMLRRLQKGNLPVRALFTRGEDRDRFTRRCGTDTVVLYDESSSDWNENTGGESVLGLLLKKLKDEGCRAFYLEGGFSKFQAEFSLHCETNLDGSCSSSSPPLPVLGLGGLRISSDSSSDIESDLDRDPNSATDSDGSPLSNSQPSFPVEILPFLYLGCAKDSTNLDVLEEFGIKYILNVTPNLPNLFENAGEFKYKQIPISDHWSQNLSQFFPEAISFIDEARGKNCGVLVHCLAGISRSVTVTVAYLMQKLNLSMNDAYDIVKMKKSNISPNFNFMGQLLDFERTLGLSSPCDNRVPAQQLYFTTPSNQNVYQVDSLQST

[5] = biological target: Voltage-gated potassium channel subunit beta-2 (Rattus norvegicus) (UniProt P62483); assay: inhibitors of rat Kvbeta2 reductase activity – biochemical, NADPH fluorescence, primary screen (AID 622;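 active = fluorescence slope higher than the sample average by over 3 SD, cut at about -0.22 in these data, passing the limit was not always enough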;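 also: slope of raw intensity against log time taken from 70 to 1610 s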); details: recombinant KvBeta, 4-cyanobenzaldehyde reduction, at 10 µM, stronger effect = higher value
Sequence of Voltage-gated potassium channel subunit beta-2 (Rattus norvegicus) (P62483 whole entry, looked up): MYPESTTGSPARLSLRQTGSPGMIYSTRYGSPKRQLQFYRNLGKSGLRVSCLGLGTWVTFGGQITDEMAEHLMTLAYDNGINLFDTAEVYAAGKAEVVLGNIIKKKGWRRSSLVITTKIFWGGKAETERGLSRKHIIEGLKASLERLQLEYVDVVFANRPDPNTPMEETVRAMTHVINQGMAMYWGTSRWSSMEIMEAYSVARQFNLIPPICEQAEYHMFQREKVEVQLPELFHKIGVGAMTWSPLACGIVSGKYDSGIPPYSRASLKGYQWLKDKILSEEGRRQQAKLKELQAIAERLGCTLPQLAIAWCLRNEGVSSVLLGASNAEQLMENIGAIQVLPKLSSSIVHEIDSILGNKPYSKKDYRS

[6] = biological target: Voltage-gated potassium channel subunit beta-2 (Rattus norvegicus) (UniProt P62483); assay: enhancers of rat Kvbeta2 NADPH turnover – biochemical, NADPH fluorescence, primary screen (AID 623;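 active = NADPH fluorescence slope more negative than the mean of all samples by about 3 SD, 99.7% confidence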;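 also: fluorescence intensity change per second fitted from 20 to 320 s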); details: Recombinant KvBeta, NADPH fluorescence decrease slope, 10 min; at 10 µM; stronger effect = lower value
[7] = biological target: Alpha-2C adrenergic receptor (Homo sapiens) (UniProt P18825); assay: compounds altering alpha2C-coupled GIRK flux – cell-based, HEK293 alpha2C/GIRK1/2, thallium flux, primary screen (AID 624;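 active = fluorescence slope after compound addition differing from the mean of all screened samples at 99.7% confidence, in either direction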;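 also: slope of fluorescence ratio to pre-addition baseline per second over 15 to 24 s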); details: thallium flux BTC fluorescence, at 10 µM, actives lie on both sides
Sequence of Alpha-2C adrenergic receptor (Homo sapiens) (P18825 whole entry, looked up): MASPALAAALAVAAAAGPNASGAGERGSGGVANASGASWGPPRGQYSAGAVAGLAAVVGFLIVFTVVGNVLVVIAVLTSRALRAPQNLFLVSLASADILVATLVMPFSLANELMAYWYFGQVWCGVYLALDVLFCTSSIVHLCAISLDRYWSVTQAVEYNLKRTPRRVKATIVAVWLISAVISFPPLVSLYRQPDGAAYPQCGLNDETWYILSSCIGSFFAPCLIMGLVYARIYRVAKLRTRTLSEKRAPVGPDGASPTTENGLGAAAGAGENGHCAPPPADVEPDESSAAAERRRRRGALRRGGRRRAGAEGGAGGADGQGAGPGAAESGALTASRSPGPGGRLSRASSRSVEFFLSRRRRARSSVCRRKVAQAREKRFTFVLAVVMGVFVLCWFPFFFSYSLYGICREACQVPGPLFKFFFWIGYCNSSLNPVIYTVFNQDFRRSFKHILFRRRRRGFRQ

[8] = inhibitors of larval lipid processing in zebrafish, primary screen, whole organism, PED6 fluorescence, gall bladder and intestine (AID 686;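 active = a full or partial loss of lipid-probe fluorescence in the fish gall bladder, intestine or both, judged by eye; inactive = no fluorescence loss, or compound toxic to the fish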;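 also: larvae 5 to 7 days old with five fish per well; signal comes from phospholipase A2 cleavage of quenched PED6 carried via bile; overnight exposure to compound and PED6 before scoring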); details: Zebrafish larvae PED6 lipid processing, fluorescence scoring; screened at 20 µM (by protocol)
[9] = loss of swimming-algae plug formation – whole organism, Chlamydomonas reinhardtii, WT vs cilia-less mutant, absorbance, 96-well, primary screen (AID 463189); details: Chlamydomonas reinhardtii gravitaxis, OD600 absorbance, 2 days; at 10 µM; stronger effect = higher value;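 also: 0% = wild type cc124 cells in DMSO and 100% = ciliumless bld1 mutant cells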
[10] = blockers of RIG-like receptor reporter activation – cell-based, Sendai virus stimulus, luciferase, 10K MLSCN set, TLR/RLR signaling modifier project, primary screen (AID 602276;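 active = inhibition at or above 50% at 10 µM; inactive = inhibition below 50%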;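 also: firefly luciferase from ISG56 promoter only with Renilla not read in this screen; 0% = Sendai virus plus DMSO and 100% = medium plus DMSO without virus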); details: HEK293 RL24 IRF3 luciferase reporter, at 10 µM, stronger effect = higher value
[11] = TLR3 IRF3 reporter activation blockers – cell-based, poly I:C stimulus, luciferase, 10K MLSCN set, primary screen (AID 602277;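 active = inhibition of the reporter signal at or above 50%; inactive = inhibition below 50%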); details: HEK293-TLR3 RL24 IRF3 luciferase reporter, at 10 µM, stronger effect = higher value
[12] = biological target: Muscarinic acetylcholine receptor M4 (Homo sapiens) (UniProt P08173); assay: M4-linked GIRK flux change, two-sided – cell-based, HEK293 M4/GIRK, thallium flux, BTC-AM, M4 allosteric agonist project, primary screen (AID 625;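 active = fluorescence slope after compound addition differing from the mean of all tested samples at 99.7% confidence, mostly higher but some lower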;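 also: thallium influx through GIRK channels coupled to M4 in HEK293 cells with BTC-AM dye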); details: at 10 µM, actives lie on both sides
Sequence of Muscarinic acetylcholine receptor M4 (Homo sapiens) (P08173 whole entry, looked up): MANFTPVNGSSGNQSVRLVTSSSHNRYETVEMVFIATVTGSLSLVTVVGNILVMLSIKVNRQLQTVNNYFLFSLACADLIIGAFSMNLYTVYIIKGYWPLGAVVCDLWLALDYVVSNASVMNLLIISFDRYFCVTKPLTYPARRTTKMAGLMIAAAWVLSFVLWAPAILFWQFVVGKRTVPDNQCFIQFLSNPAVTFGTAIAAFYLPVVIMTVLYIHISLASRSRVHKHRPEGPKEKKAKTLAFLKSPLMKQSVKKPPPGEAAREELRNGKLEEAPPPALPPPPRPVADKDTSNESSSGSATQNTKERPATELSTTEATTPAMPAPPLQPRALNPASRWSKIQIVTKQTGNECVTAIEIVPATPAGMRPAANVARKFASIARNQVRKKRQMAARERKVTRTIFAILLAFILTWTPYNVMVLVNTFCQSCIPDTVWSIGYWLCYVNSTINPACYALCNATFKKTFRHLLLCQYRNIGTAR

[13] = measured here: cell density z-score
[14] = measured here: nuclear c-Myc green intensity z-score
[15] = measured here: nuclear pErk red intensity z-score, stronger effect = higher value

Row | Compound | inhibition of aggregation [1] | nuclei count [1] [%] | inhibition [2] | nuclei count [2] | z-score [3, 13] | z-score [3, 14] | z-score [3, 15] | inhibition [4] | fluorescence slope [5] | NADPH fluorescence slope [6] | slope [7] | outcome [8] | inhibition [9] | inhibition [10] | inhibition [11] | fluorescence slope [12]
1 | Cc1cn([C@H]2C=C[C@@H](CO)O2)c(=O)[nH]c1=O | -10.6% (inactive) | 106 | -114% (inactive) | 123% | -0.857 | 1.21 | -0.244 | 7.39% (inactive) | -0.461 (inactive) | 2.9e-05 (inactive) | 0.00508 (inactive) | inactive | -4.19% (inactive) and -13.6% (inactive) | 16.3% (inactive) | 37.9% (inactive) | 
2 | C=C(CC)C(=O)c1ccc(OCC(=O)O)c(Cl)c1Cl | 19.4% (inactive) | 108 | -32.5% (inactive) | 120% | -0.0756 | -0.0149 | 0.974 | 5.42% (inactive) | -0.476 (inactive) | -8e-05 (inactive) | 0.00538 (inactive) | inactive | -3.46% (inactive) | 17.1% (inactive) | 39.1% (inactive) | 
3 | COc1cc(NS(=O)(=O)c2ccc(N)cc2)ncn1 | 15.6% (inactive) | 100 | -87.8% (inactive) and -123% (inactive) | 109% and 156% | -0.758 and -0.797 | -0.381 and 0.601 | 1.83 and 0.0867 | 12.4% (inactive) and -1.98% (inactive) | -0.448 (inactive) and -0.477 (inactive) | -8.5e-05 (inactive) and -7.6e-05 (inactive) | 0.00452 (inactive) | inactive | 15.5% (inactive) and 12.3% (inactive) | 6.56% (inactive) | 32.2% (inactive) | 0.00587 (inactive)
4 | CC(COc1ccccc1)N(CCCl)Cc1ccccc1 (centres undefined) | 3.6% (inactive) | 91.3 | -41.5% (inactive) | 106% | 0.673 | 0.156 | -1.5 | 3.59% (inactive) | -0.458 (inactive) | -8e-05 (inactive) | 0.00427 (inactive) | inactive | -4.83% (inactive) and 76.9% (active) | 4.33% (inactive) | 22.7% (inactive) | 
5 | CCOC(=O)C1=C(C)NC(C)=C(C(=O)OC)C1c1cccc([N+](=O)[O-])c1 (centres undefined) | -10.5% (inactive) | 97.3 | -50.3% (inactive) | 103% | 1.1 | 0.446 | 0.0067 | 19% (inactive) | -0.475 (inactive) | -2e-05 (inactive) | 0.00369 (inactive) |  | 5.78% (inactive) and 6.95% (inactive) | 12.9% (inactive) | 43.8% (inactive) | 
6 | O=c1[nH]c(=O)n([C@H]2C[C@H](O)[C@@H](CO)O2)cc1F | -11.9% (inactive) | 10.3 | -47% (inactive) | 116% | 0.0804 | 0.765 | -0.71 | 3.59% (inactive) | -0.533 (inactive) | -5.3e-05 (inactive) | 0.00542 (inactive) | inactive | -13.9% (inactive) | -38.5% (inactive) | 15.4% (inactive) | 
7 | CC(C)C[C@H]1C(=O)N2CCC[C@H]2[C@]2(O)O[C@](NC(=O)[C@@H]3C=C4c5cccc6[nH]c(Br)c(c56)CC4N(C)C3)(C(C)C)C(=O)N12 (some centres undefined) | -4% (inactive) | 96.5 | -74.8% (inactive) | 122% | -0.747 | -0.999 | 0.764 | 5.42% (inactive) | -0.523 (inactive) | 8.6e-06 (inactive) | 0.00416 (inactive) | inactive | -11.5% (inactive) | 7.85% (inactive) | 5.12% (inactive) | 
8 | CC1CCc2cc(F)cc3c(=O)c(C(=O)O)cn1c23 (centres undefined) | 3.7% (inactive) | 100 | -103% (inactive) | 114% | -0.137 | -0.228 | 0.466 | 13.3% (inactive) | -0.526 (inactive) | -7.5e-05 (inactive) | 0.00491 (inactive) | inactive | -5.13% (inactive) | 9.82% (inactive) | 32.9% (inactive) | 
9 | CN(C)CCCC1(c2ccc(F)cc2)OCc2cc(C#N)ccc21 (centres undefined) | -40.9% (inactive) | 103 | -57.3% (inactive) | 141% | -1.47 | -1.41 | 2.05 | -9.66% (inactive) | -0.453 (inactive) | 1.8e-06 (inactive) | 0.00413 (inactive) | inactive | 8.33% (inactive) and 1.25% (inactive) | 1.82% (inactive) | 18.9% (inactive) | 
10 | Cc1cc(C(C)(C)C)cc(C)c1CC1=NCCN1 | 8.7% (inactive) | 94.6 | -76.9% (inactive) | 129% | 0.444 | -0.489 | -0.727 | 5.79% (inactive) | -0.464 (inactive) | -7.1e-05 (inactive) | 0.00474 (inactive) | inactive | -10% (inactive) and -5.2% (inactive) | 2.07% (inactive) | 45.9% (inactive) | 
11 | CC(=O)OC[C@H]1O[C@@H](n2ncc(=O)[nH]c2=O)[C@H](OC(C)=O)[C@@H]1OC(C)=O | 14.3% (inactive) | 77.3 | -22.1% (inactive) | 116% | 1.58 | -1.02 | 0.322 | -0.828% (inactive) | -0.468 (inactive) | -5.4e-05 (inactive) | 0.0044 (inactive) |  | -10.6% (inactive) | 13.3% (inactive) | -14.5% (inactive) | 
12 | CCCc1cc(=O)[nH]c(=S)[nH]1 | 6.2% (inactive) | 105 | -113% (inactive) | 126% | 0.461 | -0.47 | -0.798 | 15.3% (inactive) | -0.468 (inactive) | -6.3e-05 (inactive) | 0.00437 (inactive) | inactive | -10.4% (inactive) | 10.3% (inactive) | 30.1% (inactive) | 
13 | CC(C)(C)NC[C@H](O)COc1nsnc1N1CCOCC1 | -13.8% (inactive) | 102 | -120% (inactive) | 119% | -0.0639 | -0.39 | 1.55 | -10.4% (inactive) | -0.502 (inactive) | -5e-06 (inactive) | 0.00458 (inactive) | inactive | -10.5% (inactive) | 6.87% (inactive) | 46.4% (inactive) | 
14 | CCOc1ccc2nc(S(N)(=O)=O)sc2c1 | -4.8% (inactive) | 112 | -20.9% (inactive) | 127% | 1.44 | 0.726 | -0.916 | 21.2% (inactive) | -0.485 (inactive) | -5.5e-05 (inactive) | 0.00518 (inactive) | inactive | 31% (inactive) | 3.12% (inactive) | -17% (inactive) | 
15 | CN(C)CCC(c1ccc(Br)cc1)c1ccccn1 (centres undefined) | -6% (inactive) | 111 | -39% (inactive) | 109% | -1.33 | -0.476 | 0.326 | -6.41% (inactive) | -0.467 (inactive) | -6.3e-05 (inactive) | 0.00532 (inactive) | inactive | 0.349% (inactive) and -9.79% (inactive) | 5.43% (inactive) | 31.9% (inactive) | 
16 | CC(=O)[C@H]1CC[C@H]2[C@@H]3CCC4=CC(=O)CC[C@]4(C)[C@H]3CC[C@]12C | -5.3% (inactive) | 74.7 | -153% (inactive) | 125% | -0.82 | -0.521 | -0.268 | -0.493% (inactive) | -0.446 (inactive) | -4.8e-05 (inactive) | 0.00331 (inactive) | inactive | 2.24% (inactive) and 8.52% (inactive) | 3.73% (inactive) | 31.6% (inactive) | 
17 | O=C1CCc2cc(OCCCCc3nnnn3C3CCCCC3)ccc2N1 | 14.7% (inactive) | 106 | -114% (inactive) | 136% | 0.404 | -0.117 | -0.524 | 27.1% (inactive) | -0.456 (inactive) | -6.4e-05 (inactive) | 0.00334 (inactive) | inactive | 3.02% (inactive) and 2.15% (inactive) | -3.33% (inactive) | 20.5% (inactive) | 
18 | CC(=O)N[C@@H](CS)C(=O)O | 7.3% (inactive) | 104 | -49.2% (inactive) | 120% | 0.131 | -1.67 | 0.657 | 1.48% (inactive) | -0.543 (inactive) | -3.7e-05 (inactive) | 0.0055 (inactive) | inactive | 3.13% (inactive) and -2.25% (inactive) | 11.9% (inactive) | 21% (inactive) | 
19 | CC1(C)O[C@@H]2C[C@H]3[C@@H]4CCC5=CC(=O)C=C[C@]5(C)[C@@]4(F)[C@@H](O)C[C@]3(C)[C@]2(C(=O)CO)O1 | -6.5% (inactive) | 62.6 | -115% (inactive) | 116% | 0.696 | -0.511 | -0.313 | -2.46% (inactive) | -0.515 (inactive) | -2.4e-05 (inactive) | 0.00512 (inactive) | inactive | -13.3% (inactive) | -3.36% (inactive) | 10.8% (inactive) | 
20 | CCOC(=O)c1cc2c(=O)n3cccc(C)c3nc2n(CCc2ccccc2)c1=N | -9% (inactive) | 86.6 | -145% (inactive) | 116% | -0.746 | 0.0077 | 0.78 | -16.8% (inactive) | -0.42 (inactive) | -2e-05 (inactive) |  | inactive | 150% (active) | 12% (inactive) | 28.5% (inactive) | 0.00314 (inactive)
21 | CC1(C)S[C@@H]2[C@H](NC(=O)Cc3ccccc3)C(=O)N2[C@H]1C(=O)O | 9.3% (inactive) | 68.8 | -6% (inactive) | 104% | 1.44 | -1.24 | -1.04 | 5.79% (inactive) | -0.496 (inactive) | -5.4e-05 (inactive) | 0.00416 (inactive) | inactive | 4.14% (inactive) | 20.3% (inactive) | 37.6% (inactive) | 
22 | CC(=O)Oc1ccc(C(c2ccc(OC(C)=O)cc2)c2ccccn2)cc1 | -12.4% (inactive) | 99.8 | -68.3% (inactive) | 100% | -0.73 | 0.784 | 0.224 | 5.79% (inactive) | -0.45 (inactive) | -2.1e-05 (inactive) | 0.00425 (inactive) | inactive | 19.6% (inactive) | 12.5% (inactive) | 40.9% (inactive) | 
